The values below come from PubChem BioAssay.

Several values for one entry are separate records, joined by “and”; a condition that tells them apart may be missing. Equal entries are not always repeated. Activity calls are given as the source filed them.

Test [1] in a line: optical density shifts of acrAB sulA E. coli – strain DRC41, OD650, 48 h, E. coli filamentation inducer project, primary screen (AID 1152).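 Note: E. coli MC1000 strain DRC41 lacking acrAB efflux pump and sulA.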 The note with it: higher = more signal, called active from +8 up or from −8 down.
Test [2] is described as follows: probe aLefty1 binding on compound microarray – biochemical, small-molecule microarray, 635/667 nm fluorescence, primary screen (AID 1153).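 Note: score merges spot fluorescence with signal-to-noise ratio from the scanned slide images.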 The conditions noted are these: higher = more signal.
Test [3] is described as follows: plasmodial surface anion channel blockers, osmotic lysis – cell-based, P. falciparum Indochina, OD700, 1 h, primary screen (AID 1154). The conditions noted are these: P. falciparum Indochina infected RBC osmotic lysis, higher = more signal, called active from +8 up or from −8 down.
Test [4] is described as follows: plasmodial surface anion channel blockers, osmotic lysis – cell-based, P. falciparum Indochina, OD700, 2 h, primary screen (AID 1155).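 Note: lysis reports solute entry through the parasite surface anion channel PSAC.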 The conditions noted are these: P. falciparum Indochina infected erythrocytes, higher = more signal, called active from +8 up or from −8 down.
Test [5] can be described thus: changes in parasitized red cell lysis, either direction – P. falciparum Indochina, OD700, 3 h, PSAC antagonist project, primary screen (AID 1156). The conditions noted are these: P. falciparum-infected erythrocytes, osmotic lysis, higher = more signal, called active from +8 up or from −8 down.
Test [6] in a line: plasmodial surface anion channel blockers, osmotic lysis – cell-based, P. falciparum Indochina, OD700, 18 h, primary screen (AID 1157). The conditions noted are these: P. falciparum Indochina infected erythrocytes, osmotic lysis OD700, 18 h; higher = more signal, called active from +8 up or from −8 down.
Test [7] is described as follows: S6 kinase pathway phospho-S6 level changes – cell-based, A549, cytoblot, luminescence, serum-stimulated, primary screen (AID 1158).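 Note: serum-stimulated A549 lung adenocarcinoma cells; signal is phosphorylated S6 detected by cytoblot immunostaining with HRP secondary.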 The conditions noted are these: 5 h, higher = more signal.
The target of test [8] is NADPH oxidase 2 (Homo sapiens) (UniProt P04839). Put plainly: compounds shifting NOX2 Amplex Red fluorescence – cell-based, HEK293-NOX2, PMA-stimulated, NOX inhibitor project, primary screen (AID 1159). Note: test concentration not given here. The note with it: 45 min, higher = more signal, called active from +8 up or from −8 down.
NADPH oxidase 2 (Homo sapiens), sequence (P04839 whole entry, looked up): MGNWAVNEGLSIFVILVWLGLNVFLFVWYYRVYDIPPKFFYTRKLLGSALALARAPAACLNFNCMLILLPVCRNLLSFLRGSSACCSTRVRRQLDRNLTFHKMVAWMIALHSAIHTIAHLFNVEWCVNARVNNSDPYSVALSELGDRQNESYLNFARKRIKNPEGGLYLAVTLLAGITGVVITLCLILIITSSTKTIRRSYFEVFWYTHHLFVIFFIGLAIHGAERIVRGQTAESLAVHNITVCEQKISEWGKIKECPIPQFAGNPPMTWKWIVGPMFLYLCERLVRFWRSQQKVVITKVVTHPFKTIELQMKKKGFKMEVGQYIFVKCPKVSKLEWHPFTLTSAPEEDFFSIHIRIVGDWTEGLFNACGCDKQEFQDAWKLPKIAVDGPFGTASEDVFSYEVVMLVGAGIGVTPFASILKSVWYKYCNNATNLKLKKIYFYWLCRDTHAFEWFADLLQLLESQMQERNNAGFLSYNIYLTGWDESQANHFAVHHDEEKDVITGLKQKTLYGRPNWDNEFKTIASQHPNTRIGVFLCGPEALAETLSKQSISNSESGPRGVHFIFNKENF
The target in test [9] is NADPH oxidase 4 (Homo sapiens) (UniProt Q9NPH5). Put plainly: compounds shifting NOX4 Amplex Red fluorescence – cell-based, HEK293-NOX4, tetracycline-induced, NOX inhibitor project, primary screen (AID 1160). The note with it: HEK293-NOX4, Amplex Red H2O2 fluorescence, 45 min; higher = more signal, called active from +8 up or from −8 down.
NADPH oxidase 4 (Homo sapiens), sequence (Q9NPH5 whole entry, looked up): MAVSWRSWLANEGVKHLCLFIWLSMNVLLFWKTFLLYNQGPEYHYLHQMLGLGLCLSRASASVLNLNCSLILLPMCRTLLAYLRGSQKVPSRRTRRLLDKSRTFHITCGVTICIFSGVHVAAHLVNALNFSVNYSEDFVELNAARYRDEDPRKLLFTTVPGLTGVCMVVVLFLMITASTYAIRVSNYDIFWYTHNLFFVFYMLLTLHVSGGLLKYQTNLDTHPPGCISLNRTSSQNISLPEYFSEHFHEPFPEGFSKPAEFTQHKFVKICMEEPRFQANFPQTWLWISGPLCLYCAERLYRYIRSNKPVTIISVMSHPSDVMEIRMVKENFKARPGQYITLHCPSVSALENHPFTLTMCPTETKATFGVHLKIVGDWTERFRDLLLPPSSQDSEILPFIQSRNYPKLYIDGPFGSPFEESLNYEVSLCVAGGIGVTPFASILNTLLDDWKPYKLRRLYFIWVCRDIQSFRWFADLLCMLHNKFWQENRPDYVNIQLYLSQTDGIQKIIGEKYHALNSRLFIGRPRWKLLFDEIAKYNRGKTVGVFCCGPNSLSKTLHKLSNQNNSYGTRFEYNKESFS
For test [10], the target named is NADPH oxidase 5 (Homo sapiens) (UniProt Q96PH1). The experiment in a line: compounds shifting NOX5 Amplex Red fluorescence – cell-based, HEK293-NOX5, NOX inhibitor project, primary screen (AID 1161). The conditions noted are these: HEK293-NOX5, ionomycin, 45 min, higher = more signal.
NADPH oxidase 5 (Homo sapiens), sequence (Q96PH1 whole entry, looked up): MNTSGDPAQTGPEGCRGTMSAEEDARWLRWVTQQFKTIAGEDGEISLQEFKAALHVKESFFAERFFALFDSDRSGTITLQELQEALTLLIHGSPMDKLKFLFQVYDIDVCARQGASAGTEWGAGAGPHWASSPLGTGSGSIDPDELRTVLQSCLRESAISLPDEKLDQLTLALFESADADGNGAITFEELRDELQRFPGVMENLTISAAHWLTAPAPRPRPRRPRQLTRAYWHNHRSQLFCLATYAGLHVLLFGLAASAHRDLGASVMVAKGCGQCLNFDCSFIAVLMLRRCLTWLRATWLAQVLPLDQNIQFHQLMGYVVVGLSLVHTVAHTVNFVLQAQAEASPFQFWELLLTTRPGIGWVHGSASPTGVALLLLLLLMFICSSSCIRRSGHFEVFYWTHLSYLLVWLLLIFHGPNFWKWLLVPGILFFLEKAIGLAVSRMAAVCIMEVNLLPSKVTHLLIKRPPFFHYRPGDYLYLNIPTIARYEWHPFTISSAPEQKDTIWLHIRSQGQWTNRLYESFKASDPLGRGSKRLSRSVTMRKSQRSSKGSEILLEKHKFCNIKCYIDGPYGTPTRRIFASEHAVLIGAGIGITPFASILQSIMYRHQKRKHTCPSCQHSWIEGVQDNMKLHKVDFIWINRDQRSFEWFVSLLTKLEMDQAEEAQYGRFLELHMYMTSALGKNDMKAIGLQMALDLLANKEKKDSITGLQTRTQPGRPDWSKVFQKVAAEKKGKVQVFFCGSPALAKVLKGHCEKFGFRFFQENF

As for `CC(C)OC(=O)C=C1C[C@@H](c2cccc(C(F)(F)F)c2)O[C@@H](c2cccc(C(F)(F)F)c2)O1`, the z-score in [1] was -0.599 (inactive) and -0.778 (inactive); in [3], 2.3 (inactive); in [4], 0.707 (inactive) and 1.02 (inactive); in test [5] it was 0.192 (inactive) and -0.365 (inactive); in [6], 0.613 (inactive) and 0.561 (inactive); in [7], 0.156 and -0.463. Besides, the z-score in [8] was -0.112 (inactive) and 0.194 (inactive); in test [9], -1.2 (inactive) and -0.65 (inactive); in [10] it was -1.3 and -0.324. Moreover, in test [2], the composite z-score was -0.0518 and -0.371.
For `C=CCN(C(=O)C(c1cccs1)N(CCOCCO)C(=O)/C=C\C(=O)O)C(C)(C)C` (stereo not given), the z-score is 1.56 (inactive) and 0.971 (inactive) in test [1]; -1.2 (inactive) and -1.15 (inactive) in test [3]; -0.172 (inactive) and -0.307 (inactive) in test [4]; 0.0342 (inactive) and -0.837 (inactive) in test [5]; 0.011 (inactive) and -0.113 (inactive) in test [6]; 0.234 and 0.15 in test [7]. In addition, the z-score in test [8] was -0.302 (inactive) and -0.0837 (inactive); in [9] it was -0.904 (inactive) and -0.857 (inactive); in test [10], 0.0514 and 0.0449. Further, the composite z-score in [2] was -0.371 and -0.355.
Turning to `Cc1ccc(S(=O)(=O)OC[C@@H]2CN3[C@@H](CC[C@@H](C)[C@@H]3c3ccc(Br)cc3)C(=O)O2)cc1`, the z-score in [1] was 0.0029 (inactive) and -0.348 (inactive); in test [3], 2.52 (inactive) and 4.44 (inactive); in test [4] it was 0.0068 (inactive) and 1.78 (inactive); in test [5], -0.414 (inactive) and 0.812 (inactive); in test [6], -0.0954 (inactive) and 0.932 (inactive); in test [7] it was -0.834 and 0.119. The z-score in test [8] is 1.24 (inactive) and 0.787 (inactive); in [9] it was 0.37 (inactive) and -0.0143 (inactive); in test [10], 0.0798 and 0.702. In addition, the composite z-score in test [2] was -0.134 and -0.144.
In the case of `C=CCN(CCCCC)C(=O)C(c1cccs1)N(C(=O)/C=C\C(=O)O)c1c(Cl)cccc1CO` (stereo not given), the z-score in test [1] is -0.316 (inactive) and -0.346 (inactive); in test [3] it was -0.501 (inactive) and 0.334 (inactive); in test [4] it was 0.092 (inactive) and 0.571 (inactive); in test [5], -0.0324 (inactive) and -0.0069 (inactive); in test [6], 0.257 (inactive) and 0.404 (inactive); in [7], -0.122 and -0.137. For the same compound, the z-score in test [8] is 0.306 (inactive) and 0.277 (inactive); in test [9], -0.584 (inactive) and -0.408 (inactive); in test [10], 0.212 and 0.29. Also, the composite z-score in test [2] was 0.0005 and -1.11.
For the compound `CCCNC(=O)OC[C@H]1O[C@H](CCON=C(C)CCC(=O)OC[C@H]2O[C@H](C#Cc3ccccc3)C=C[C@@H]2Oc2ccc(C)cc2)C=C[C@@H]1Oc1ccc(OC)cc1`, the z-score is 0.181 (inactive) in [1]; 0.77 (inactive) in test [3]; 0.329 (inactive) in [4]; -0.107 (inactive) in [5]; 0.097 (inactive) in [6]; -0.591 in [7]. For the same compound, the results for the z-score in test [8], in [9] and in test [10] were 0.333 (inactive), 0.854 (inactive) and -0.746, respectively. The composite z-score in [2] was -0.0917.
Take `C=CCN(C(=O)C1N(c2ccc(CCO)cc2)C(=O)C2C(C(=O)O)C3C=CC21O3)c1ccc(OC)cc1` (stereo not given): the z-score was -0.0883 (inactive) and 1.76 (inactive) in test [1]; 2.34 (inactive) and 0.289 (inactive) in test [3]; 0.752 (inactive) and -0.136 (inactive) in test [4]; -0.0787 (inactive) and -0.0798 (inactive) in test [5]; 0.258 (inactive) and 0.284 (inactive) in test [6]; 0.0631 and 2.4 in [7]. Also, the z-score is 1.27 (inactive) and -0.00582 (inactive) in [8]; -1.05 (inactive) and -0.234 (inactive) in test [9]; 2.64 and -0.701 in test [10]. Moreover, the composite z-score in [2] was -0.147 and -0.216.
In the case of `CCCCN1CC=CC23O[C@@H]4C=CCCOC(=O)C4[C@H]2C(=O)N(C(C)CO)[C@@H]3C1=O` (stereo not given in full), the z-score in test [1] is -0.462 (inactive) and -0.0672 (inactive); in test [3], 1.77 (inactive) and 0.636 (inactive); in [4], 0.446 (inactive) and 1.06 (inactive); in [5], 0.874 (inactive) and 1.09 (inactive); in [6], 0.234 (inactive) and 0.601 (inactive); in test [7] it was 1.48 and 1.2. The z-score in test [8] was 1.49 (inactive) and 1.3 (inactive); in test [9] it was 0.784 (inactive) and 0.359 (inactive); in test [10] it was 2.31 and 2. The composite z-score in test [2] is -0.007 and 0.0181.
